PAX8 inh HTS: inhibitors of PAX8 transcriptional activity in RMG-I cells; RMG-I TPO-luciferase reporter, SteadyGlo, 24 h; inhibition, % at 12.6 µM; actives 1.2% (n = 360,000);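 active = mean replicate inhibition at least 60% with every replicate also reaching 60%; inconclusive = only one of the two criteria is met; inactive = mean below 60% and not all replicates reaching 60%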;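 also: luciferase light reporting Pax8 driven TPO promoter activity; plate controls were median of neutral control wells for no effect and mitoxantrone controls for full effect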
F508del corr: correctors of CFTR F508del function in bronchial epithelial cells | CFBE cells, YFP halide quenching; stimulated with forskolin plus potentiator P3; % fluorescence drop versus neutral controls | activity (quench increase), % at 7.58 µM | actives 0.36% (n = 350,000);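 active = mean added fluorescence quench of at least 8% versus neutral control, with both replicates also reaching 8%; inconclusive = only one of the mean or replicate conditions met; inactive = mean below 8% and not both replicates reaching 8%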;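 also: cells transiently co-express mutant CFTR-F508del with the halide-sensitive YFP; corrector assay measuring rescue of mutant channel to the surface after 24 h compound exposure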
EWS-Fli block: EWS/Fli transcriptional activity inhibition; A673 NR0B1-luciferase reporter, viability-normalised; inhibition, % at 12.6 µM; actives 0.67% (n = 350,000); AID 651661;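 active = mean inhibition of at least 50% after viability correction, with every replicate also passing that limit; inconclusive = mean reaches 50% but only one of two replicates passes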;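 also: firefly luciferase signal divided by Alamar Blue viability fluorescence both relative to DMSO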
LGR2 antag: Drosophila LGR2 receptor signaling inhibition | HEK293 LGR2, CRE-luciferase, bursicon-stimulated, 4 h | inhibition, % at 9.99 µM | actives 0.35% (n = 380,000) | AID 720647;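 active = drop in luminescence signal, shown as inhibition above about 50% in the replicate tests, limit read from the data, passing the limit was not always enough; inconclusive = probably only some replicates passing the limit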;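 also: agonist challenge used bursicon conditioned medium at about half maximal strength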
DNA binding: DNA binding small molecules; AID 720586; actives 2% (n = 640); AC35, µM (top dose mostly 68 µM), for inactives: at the top dose activity change, negative = DNA binding; shares compounds with EWS-Fli block; salmon sperm DNA acridine orange fluorescence polarization;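 active = fitted curve reaches a 35% signal fall AC35 below twice the sample's top valid tested dose, actives reach about 48 µM in these data; inactive = the rest, including activity in the rising direction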;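 also: lower polarization ratio signals compound binding to DNA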
Numbers without * were called inactive; ? = inconclusive; . = no result shown; [ ] = another dose, or the depositor's remark. Compounds with a hit are over-represented: about 1.8% of the library has one in this group of screens.

SMILES | PAX8 inh HTS | F508del corr | EWS-Fli block | LGR2 antag | DNA binding
COc1ccccc1/C=C1\SC(=S)N(CCC(=O)Nc2cc(C)on2)C1=O | -11 | -2 | 52* | 19 | 4%
CCCC(O)C#Cc1cnc2c(c1)C(=O)N([C@H](C)CO)C[C@H](C)[C@H](CN(C)C(=O)Nc1ccc(OC)cc1)O2 (some centres not stated) | . | -1 | -3 | 21 | .
O=C(C[C@@H]1C[C@H]2c3cc(NC(=O)CC4CC4)ccc3O[C@H]2[C@H](CO)O1)NCc1ccccc1F | . | -2 | 56* | 1 | -4%
O=c1cc(CN2CCN(Cc3ccccc3)CC2)c2ccc(O)c(O)c2o1 | 29 | 2 | 52* | -1 | -5%
O=C(Nc1ccc(N2CCCCC2)cc1)c1ccc([N+](=O)[O-])o1 | 16 | 0 | -1 | -12 | .
CN(C)Cc1c(O)ccc2c1O/C(=C\C=C\c1ccccc1)C2=O | 77* | -4 | 75* | -40 | -39%
CCc1ccc(Cn2ncc3c(C(=O)O)cc(C)nc32)cc1 | -5 | -3 | 75* | -12 | 10%
CCCCSCCCNC(=O)Nc1ccc(CC)cc1 | 7 | 1 | -7 | 13 | .
O=C(N/N=C/c1ccc[nH]1)c1cc(-c2ccc(Cl)cc2)nc2ccccc12 | 9 | 2 | 54* | 10 | -6%
C[C@@H]1CN([C@H](C)CO)C(=O)c2cc(NS(=O)(=O)c3cccs3)ccc2O[C@@H](C)CCCCO[C@H]1CN(C)S(=O)(=O)c1ccc(Cl)cc1 | 18 | 1 | 3 | 0 | .
CO[C@H]1CN(C)C(=O)c2ccc(NC(=O)c3ccc(-c4ccccc4)cc3)cc2OC[C@H](C)NC[C@H]1C | ? | -7 | 83* | 8 | -14%
COc1ccccc1C#Cc1ccc2c(c1)O[C@H](CN(C)Cc1ccccc1)[C@@H](C)CN([C@@H](C)CO)S2(=O)=O | . | -1 | 10 | 1 | .
Nc1nc(N)c(-c2cccc(C(F)(F)F)c2)c(Cc2cccc(C(F)(F)F)c2)n1 | 5 | 7 | 58* | 5 | -3%
C[C@@H]1CN([C@@H](C)CO)C(=O)c2cccc(NS(=O)(=O)c3ccccc3)c2O[C@@H]1CN(C)Cc1ccc(C(=O)Nc2ccccc2N)cc1 | 37 | 0 | 52* | 0 | 0%
O=C(O)C/C(=C\c1cccc(NC(=O)c2ccccc2Cl)c1)c1nc2ccccc2s1 | 13 | 1 | 11 | -25 | .
COc1ccc(OC)c(/C=C/c2ccnc3ccccc23)c1 | 33 | -4 | 70* | -3 | -14%
COc1ccc(S(=O)(=O)N2CC[C@@H]3[C@H]2c2cc(-c4ccc(F)cc4)ccc2N(C)[C@H]3CO)cc1 | -12 | -1 | 1 | 9 | .
O=C(Nc1cccc(S(=O)(=O)N2CCCC2)c1)c1ccc(Cl)nc1 | . | 1 | 51* | 15 | -11%
Cc1ccc2oc(/N=C(\N)NC(=O)C(C)(C)C)nc2c1 | 29 | 0 | 85* | 100* | -6%
CCCn1c(C)cc(C(=O)CN2C(=O)c3ccccc3S2(=O)=O)c1C | 96* | -1 | 82* | 56* | -2%
CC(=O)N1CCCC(c2cc(C(=O)Nc3ccccc3)no2)C1 (configuration not stated) | ? | 0 | 75* | 88* | -2%
C[C@@H]1CN([C@H](C)CO)C(=O)Cc2cc(N(C)C)ccc2O[C@H]1CN(C)Cc1ccc(C(=O)Nc2ccccc2N)cc1 | 16 | 4 | 59* | -4 | -9%
COc1ccc(-c2sc3cc4c(cc3c2C#Cc2cncn2C)OCO4)cc1 | 10 | 4 | 10 | -17 | .
Cc1csc(NC(=O)c2ccc(S(C)(=O)=O)cc2)n1 | -62 | 0 | -46 | -9 | .
CCC(=O)N(CC)C1=C(O)c2ccccc2C(=O)C1=O | . | -5 | 0 | 4 | .
SMILES | PAX8 inh HTS | F508del corr | EWS-Fli block | LGR2 antag | DNA binding
CCOC(=O)c1csc(NC(=O)c2ccccc2)n1 | -182 | -1 | 4 | -51 | .
O=C1CCN(C(=O)Cc2ccccc2)c2ccccc21 | 10 | 4 | 6 | 8 | .
CCC(=O)Nc1ccc(C(=O)OCc2ccccc2)cc1 | -86 | -4 | -24 | -32 | .
CN1CCN(C(=O)CCCN2C(=O)/C(=C/c3ccccc3)SC2=S)CC1 | 8 | 0 | -27 | 19 | .
S=C1SCN(Cc2ccccc2)CN1Cc1ccccc1 | 25 | -1 | 17 | 14 | .
Nc1ncnc2c1ncn2[C@@H]1O[C@H](CNC(=O)[C@H](N)Cc2cscn2)[C@@H](O)[C@H]1O | 4 | -1 | -2 | -13 | .
Cc1cccc(-c2ccc([C@H]3[C@H]4CN(C(=O)c5ccc6c(c5)OCO6)CC(=O)N4[C@H]3CO)cc2)c1 | 7 | 0 | -20 | 3 | .
CNc1nc(C(=O)O)nc(N2CCOCC2)n1 | . | -2 | -4 | 4 | .
C[C@@H]1CN([C@H](C)CO)C(=O)c2cc(NC(=O)Nc3ccccc3)ccc2O[C@@H]1CN(C)Cc1ccc(C(=O)Nc2ccccc2N)cc1 | -12 | -2 | 55* | 4 | -11%
Nc1cc2c3c(cccc3c1)C(=O)N(CCN1CCCC1)C2=O | 11 | 2 | 39 | -19 | .
OC[C@H]1[C@@H](c2ccc(C#CC3CCCC3)cc2)[C@@H]2CN(CCC(F)(F)F)CCCCN12 | 24 | -1 | 52* | 7 | -9%
Cc1nc2cc(-c3ccc(Cl)cc3)nn2c(C)c1CCC(=O)NC(C)c1ccc2c(c1)OCCO2 (configuration not stated) | 29 | 2 | 57* | -31 | 1%
C[C@@H]1CN([C@@H](C)CO)C(=O)c2cccc(NS(=O)(=O)c3ccc(Cl)cc3)c2O[C@@H]1CN(C)Cc1ccc(C(=O)Nc2ccccc2N)cc1 | . | 4 | 53* | 16 | -13%
CCOC1=C2[C@@H](CN(S(=O)(=O)c3ccccc3)[C@H]2c2ccccc2)[C@H]2C(=O)N(c3ccccc3)C(=O)[C@H]2C1 | -7 | 0 | -4 | 4 | .
CCOc1cccc(-c2ccc3nncn3c2)c1 | -11 | 1 | -9 | . | .
CC(C)(C)[S@](=O)N1Cc2cc(C(=O)NCC(F)(F)F)nc(-c3cccc(-c4cccc(F)c4)c3)c2[C@@H]1CCO | 48 | 2 | 55* | 13 | -2%
C=CC[C@H](CC(=O)N(CCO)Cc1ccccc1)C(=O)N[C@H](COC(=O)[C@@H](CC=C)CC(=O)OC(C)(C)C)Cc1c[nH]c2ccccc12 | 47 | 1 | 12 | 10 | .
COC(=O)c1cc(Cl)cc2c(C)c(C3(O)CCCCC3)[nH]c12 | -3 | -2 | -1 | 2 | .
N#C[C@H]1[C@H](c2ccc(C#Cc3ccccc3F)cc2)[C@@H](CO)N1C(=O)C1CCCCC1 | 59 | 1 | 66* | 34 | -14%[60 µM]

Source: PubChem
